The target in one assay is POU1 (OCT1 POU domain) (human, UniProt P14859 260-458). The assay is described as follows: EMSA-SELEX-seq; no BOB1; 20 mM Tris-HCl pH 7.6, 140 mM NaCl, 10% glycerol, 0.5 mM EDTA, 0.05% Triton X-100, 0.1 mg/mL BSA, 0.1 mg/mL poly(dI-dC), 5 mM DTT, room temperature, 20 min; high values mean tight binding. The following applies: protein: recombinant; dsDNA, one strand shown. In a few lines: (§1)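 In this selection, tagged POU-domain proteins from E. coli BL21, purified under denaturing conditions and renatured, were bound to a PCR-amplified double-stranded random 35-nt library with or without coactivator protein. Reactions held 30 ng protein, 300 ng library and, where used, 28 ng coactivator protein in 20 μL Tris–HCl pH 7.6 binding buffer for 20 min at RT. Complex bands were cut from native 6% PAGE, eluted and PCR-amplified over four rounds, then Illumina-sequenced, and binding preference is the percentage of sequenced 8-mers matching a motif pattern.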
Sequence of POU1 (OCT1 POU domain) (P14859 260-458): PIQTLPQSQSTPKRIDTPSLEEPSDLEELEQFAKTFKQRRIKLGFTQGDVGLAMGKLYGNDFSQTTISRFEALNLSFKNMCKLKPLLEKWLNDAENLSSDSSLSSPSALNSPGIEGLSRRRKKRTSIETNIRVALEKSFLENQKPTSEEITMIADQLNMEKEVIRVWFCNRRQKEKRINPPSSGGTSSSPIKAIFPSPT

The target in a further assay is T1, POU2 (OCT2 POU domain) (human, UniProt P09086 175-386).
T1 sequence: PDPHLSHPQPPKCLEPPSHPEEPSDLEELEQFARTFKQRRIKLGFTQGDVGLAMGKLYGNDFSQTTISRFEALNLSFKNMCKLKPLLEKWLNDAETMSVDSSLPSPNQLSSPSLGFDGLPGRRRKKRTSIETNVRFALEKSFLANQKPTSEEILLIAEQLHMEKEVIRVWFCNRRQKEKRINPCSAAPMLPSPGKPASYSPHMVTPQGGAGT
Described as above. The following applies: protein: recombinant; dsDNA, one strand shown. In a few lines:
as §1

The target in assay [1] is POU1 (OCT1 POU domain);BOB1 (OBF1, OCA-B) (human;human, UniProt P14859;Q16633 260-458;1-256, |). The assay is described as follows: EMSA-SELEX-seq; with BOB1 (ternary complex band); 20 mM Tris-HCl pH 7.6, 140 mM NaCl, 10% glycerol, 0.5 mM EDTA, 0.05% Triton X-100, 0.1 mg/mL BSA, 0.1 mg/mL poly(dI-dC), 5 mM DTT, room temperature, 20 min; high values mean tight binding. The following applies: protein: recombinant;recombinant; copies: 1;1; dsDNA, one strand shown. In a few lines:
as §1
On the technique in general: In EMSA bound probe runs differently from free probe, usually more slowly.

Assay [2] deals with T2, POU2 (OCT2 POU domain);BOB1 (OBF1, OCA-B) (human;human, UniProt P09086;Q16633 175-386;1-256, |).
T2 sequence 1: T1 sequence
T2 sequence 2: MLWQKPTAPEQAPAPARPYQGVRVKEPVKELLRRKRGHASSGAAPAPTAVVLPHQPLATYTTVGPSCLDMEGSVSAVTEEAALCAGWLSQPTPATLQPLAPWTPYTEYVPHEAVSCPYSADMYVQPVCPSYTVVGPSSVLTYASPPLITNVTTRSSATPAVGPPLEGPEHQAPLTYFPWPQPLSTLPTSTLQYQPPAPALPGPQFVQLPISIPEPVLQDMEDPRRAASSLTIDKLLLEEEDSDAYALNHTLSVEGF
The description is as above. The following applies: protein: recombinant;recombinant; copies: 1;1; dsDNA, one strand shown. In a few lines: as §1

Consider ACGATAAT, for which the binding signal with POU1 (OCT1 POU domain) is 0.0896 % of ANNNNAAN 8-mers; in the assay with POU2 (OCT2 POU domain), 0.123 % of ANNNNAAN 8-mers; in assay [1] it was 0.0535 % of ANNNNAAN 8-mers; in assay [2], 0.085 % of ANNNNAAN 8-mers.

Consider AGAATAAA, for which the binding signal was 0.161 % of ANNNNAAN 8-mers with POU1 (OCT1 POU domain), 0.182 % of ANNNNAAN 8-mers in the assay with POU2 (OCT2 POU domain), 0.0757 % of ANNNNAAN 8-mers in assay [1] and 0.0892 % of ANNNNAAN 8-mers in assay [2].

As for ATGGGAAA, the binding signal was 0.098 % of ANNNNAAN 8-mers with POU1 (OCT1 POU domain), 0.1 % of ANNNNAAN 8-mers with POU2 (OCT2 POU domain), 0.118 % of ANNNNAAN 8-mers in assay [1] and 0.0784 % of ANNNNAAN 8-mers in assay [2].

For AAGTAAAG, the binding signal in the assay with POU1 (OCT1 POU domain) was 0.0545 % of ANNNNAAN 8-mers; with POU2 (OCT2 POU domain) it was 0.0541 % of ANNNNAAN 8-mers; in assay [1] it was 0.0687 % of ANNNNAAN 8-mers; in assay [2] it was 0.0545 % of ANNNNAAN 8-mers.

AGAGCAAA: the binding signal in the assay with POU1 (OCT1 POU domain) was 0.0374 % of ANNNNAAN 8-mers; in the assay with POU2 (OCT2 POU domain) it was 0.0293 % of ANNNNAAN 8-mers; in assay [1], 0.0433 % of ANNNNAAN 8-mers; in assay [2], 0.0413 % of ANNNNAAN 8-mers.

On to ACAATAAT, for which the binding signal was 0.0778 % of ANNNNAAN 8-mers with POU1 (OCT1 POU domain), 0.0978 % of ANNNNAAN 8-mers with POU2 (OCT2 POU domain), 0.0515 % of ANNNNAAN 8-mers in assay [1] and 0.0528 % of ANNNNAAN 8-mers in assay [2].

Take ATGCAAAA: the binding signal in the assay with POU1 (OCT1 POU domain) is 1.5 % of ANNNNAAN 8-mers; with POU2 (OCT2 POU domain), 1.17 % of ANNNNAAN 8-mers; in assay [1], 3.15 % of ANNNNAAN 8-mers; in assay [2], 3.29 % of ANNNNAAN 8-mers.

Regarding ATGGGAAG, the binding signal with POU1 (OCT1 POU domain) was 0.0652 % of ANNNNAAN 8-mers; with POU2 (OCT2 POU domain), 0.0696 % of ANNNNAAN 8-mers; in assay [1], 0.0683 % of ANNNNAAN 8-mers; in assay [2], 0.0735 % of ANNNNAAN 8-mers.

As for ATGGTAAG, the binding signal in the assay with POU1 (OCT1 POU domain) is 0.0984 % of ANNNNAAN 8-mers; with POU2 (OCT2 POU domain) it was 0.127 % of ANNNNAAN 8-mers; in assay [1], 0.071 % of ANNNNAAN 8-mers; in assay [2], 0.09 % of ANNNNAAN 8-mers.

With AAACGAAG, the binding signal is 0.045 % of ANNNNAAN 8-mers with POU1 (OCT1 POU domain), 0.0483 % of ANNNNAAN 8-mers with POU2 (OCT2 POU domain), 0.0589 % of ANNNNAAN 8-mers in assay [1] and 0.0528 % of ANNNNAAN 8-mers in assay [2].

For the sequence ATGCTAAC, the binding signal with POU1 (OCT1 POU domain) is 0.0671 % of ANNNNAAN 8-mers; in the assay with POU2 (OCT2 POU domain), 0.0949 % of ANNNNAAN 8-mers; in assay [1], 0.0347 % of ANNNNAAN 8-mers; in assay [2] it was 0.0495 % of ANNNNAAN 8-mers.

In the case of AGCGCAAG, the binding signal is 0.013 % of ANNNNAAN 8-mers with POU1 (OCT1 POU domain), 0.0121 % of ANNNNAAN 8-mers with POU2 (OCT2 POU domain), 0.0144 % of ANNNNAAN 8-mers in assay [1] and 0.0165 % of ANNNNAAN 8-mers in assay [2].

In the case of AAGGGAAG, the binding signal with POU1 (OCT1 POU domain) is 0.05 % of ANNNNAAN 8-mers; with POU2 (OCT2 POU domain), 0.0541 % of ANNNNAAN 8-mers; in assay [1] it was 0.0511 % of ANNNNAAN 8-mers; in assay [2], 0.0388 % of ANNNNAAN 8-mers.

AAATTAAA: the binding signal was 0.328 % of ANNNNAAN 8-mers in the assay with POU1 (OCT1 POU domain), 0.349 % of ANNNNAAN 8-mers with POU2 (OCT2 POU domain), 0.213 % of ANNNNAAN 8-mers in assay [1] and 0.217 % of ANNNNAAN 8-mers in assay [2].

For ATCTCAAC, the binding signal with POU1 (OCT1 POU domain) was 0.0252 % of ANNNNAAN 8-mers; with POU2 (OCT2 POU domain), 0.027 % of ANNNNAAN 8-mers; in assay [1] it was 0.0254 % of ANNNNAAN 8-mers; in assay [2], 0.0264 % of ANNNNAAN 8-mers.

For AGGTTAAC, the binding signal in the assay with POU1 (OCT1 POU domain) was 0.032 % of ANNNNAAN 8-mers; in the assay with POU2 (OCT2 POU domain), 0.0293 % of ANNNNAAN 8-mers; in assay [1], 0.0324 % of ANNNNAAN 8-mers; in assay [2], 0.0338 % of ANNNNAAN 8-mers.

Take ATATTAAA: the binding signal with POU1 (OCT1 POU domain) was 0.297 % of ANNNNAAN 8-mers; in the assay with POU2 (OCT2 POU domain) it was 0.365 % of ANNNNAAN 8-mers; in assay [1], 0.131 % of ANNNNAAN 8-mers; in assay [2] it was 0.14 % of ANNNNAAN 8-mers.

In the case of AACGGAAC, the binding signal in the assay with POU1 (OCT1 POU domain) was 0.0187 % of ANNNNAAN 8-mers; in the assay with POU2 (OCT2 POU domain), 0.0201 % of ANNNNAAN 8-mers; in assay [1] it was 0.025 % of ANNNNAAN 8-mers; in assay [2], 0.0206 % of ANNNNAAN 8-mers.

For ATGCTAAG, the binding signal is 0.149 % of ANNNNAAN 8-mers with POU1 (OCT1 POU domain), 0.156 % of ANNNNAAN 8-mers with POU2 (OCT2 POU domain), 0.0777 % of ANNNNAAN 8-mers in assay [1] and 0.0726 % of ANNNNAAN 8-mers in assay [2].

As for ATGCGAAG, the binding signal is 0.0538 % of ANNNNAAN 8-mers with POU1 (OCT1 POU domain), 0.0604 % of ANNNNAAN 8-mers with POU2 (OCT2 POU domain), 0.0523 % of ANNNNAAN 8-mers in assay [1] and 0.057 % of ANNNNAAN 8-mers in assay [2].

On to ATGGAAAG, for which the binding signal in the assay with POU1 (OCT1 POU domain) is 0.148 % of ANNNNAAN 8-mers; with POU2 (OCT2 POU domain), 0.112 % of ANNNNAAN 8-mers; in assay [1], 0.199 % of ANNNNAAN 8-mers; in assay [2], 0.129 % of ANNNNAAN 8-mers.

(Values after article PMC10812921, “Transcriptional Coactivator BOB1 (OBF1, OCA-B) Modulates the Specificity of DNA Recognition by the POU-Domain Factors OCT1 and OCT2 in a Monomeric Configuration”.)
